In the library only some 11% were active in any assay of this set; here they are far more common.
hNpr1 antagonist: human Npr1 receptor antagonism; P16066; HEK293 hNpr1 GloSensor cGMP, ANP-stimulated luminescence; Potency, µM (titrated, usually from 46.3 µM), inactives show at the highest dose activity change, negative = inhibition, most hits filed as inhibitors; 1.6% of 76,000 active; calls by dose curve; also: nearly all actives have a fitted effect of over 60% in size
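HEK293 cells stably expressing human Npr1 and cGMP GloSensor pGS-40F, loaded 2 h with 2% GloSensor reagent, given compound 30 min at room temperature. Luminescence read before and 20 min after 0.1 nM hNppA.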
HEK293 tox: cytotoxic compounds in HEK 293 cells; HEK 293 viability, ATP luminescence (CellTiter-Glo), 48-72 h; Potency, µM (doses to about 115 µM), without a hit: at the top dose activity change, negative = cytotoxicity, usual class: inhibitors; 6.6% of 94,000 active; AID 1345083; also: nearly all actives have a fitted effect of over 60% in size
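Viability of HEK 293 cells, plated at 250 cells/well, was judged by cellular ATP after compound treatment for 48 or 72 hr. Luminescence was imaged 10 min after CellTiter-Glo addition at room temperature.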
FLuc inh: inhibitors of firefly (Photinus pyralis) luciferase. purified P. pyralis luciferase, luminescence, biochemical. AID 1347043. Potency, µM (doses to about 115 µM), hits mostly inhibitors. 2.5% of 76,000 active. P08659; also: nearly all actives have a fitted effect of over 65% in size
Target sequence (P08659 whole entry, looked up): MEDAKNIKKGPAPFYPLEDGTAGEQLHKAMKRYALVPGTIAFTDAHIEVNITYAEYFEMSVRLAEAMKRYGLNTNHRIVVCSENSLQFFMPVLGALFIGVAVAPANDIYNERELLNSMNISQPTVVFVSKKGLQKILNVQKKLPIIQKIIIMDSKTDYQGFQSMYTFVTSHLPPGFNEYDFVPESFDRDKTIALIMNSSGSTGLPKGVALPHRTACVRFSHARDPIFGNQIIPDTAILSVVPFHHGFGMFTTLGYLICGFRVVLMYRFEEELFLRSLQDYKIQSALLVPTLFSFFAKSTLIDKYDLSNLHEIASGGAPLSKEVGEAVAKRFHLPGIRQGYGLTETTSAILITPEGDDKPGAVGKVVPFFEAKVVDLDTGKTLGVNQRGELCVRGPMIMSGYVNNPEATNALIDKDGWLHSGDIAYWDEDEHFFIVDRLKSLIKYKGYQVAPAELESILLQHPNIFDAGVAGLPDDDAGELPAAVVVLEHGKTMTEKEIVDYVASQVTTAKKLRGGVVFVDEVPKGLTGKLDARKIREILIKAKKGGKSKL
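Inhibitors were tested against purified firefly luciferase in a biochemical, low-substrate format (both substrates at 10uM) and luminescence measured with a CCD imager.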
NIH3T3 tox: kills NIH 3T3 cells; NIH 3T3 viability, CellTiter-Glo ATP luminescence, 48-72 h; AID 1345082; 4.3% of 94,000 active; Potency, µM (series often up to 96.7 µM), without a hit: top-dose activity change, negative = cytotoxicity, actives largely listed as inhibitors; also: nearly all actives have a fitted effect of over 55% in size
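Cells were seeded at 400 per well, treated with pin-transferred compound, and kept 48 or 72 hr at 37 °C before CellTiter-Glo addition and luminescence imaging of cellular ATP.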
Starred values were filed as active, the others as inactive; [ ] = dose if it differs, or a comment. Unless noted, calls follow the shape of the dose curve; as a rule, active = well fitted curve in the direction sought with a large enough effect; inconclusive = small, poorly fitted or top-dose-only effect, or another doubt; inactive = no such curve, though single readings can be large; an effect the other way counts as inactive or inconclusive. % is scaled to controls: 0 for no effect and ±100 for the full control effect; potency is read from the fitted curve at half-maximal effect.

Screening COc1ccc(-c2cnc(NC(=O)Cc3ccccc3)c3c2CCO3)cn1 returned hNpr1 antagonist -4%[70.6 µM], HEK293 tox -24%[172 µM], FLuc inh inactive and NIH3T3 tox inconclusive.
`COc1ccc(C(=O)N2CCCC(c3noc(COc4ccccc4F)n3)C2)cc1` (stereo not given) gave hNpr1 antagonist -19%, HEK293 tox inconclusive, FLuc inh inactive and NIH3T3 tox inconclusive.
`Cc1ccc(C)c(NC(=O)C2CCN(C(=O)c3ncn4c3COC(c3ccc(F)cc3)C4)CC2)c1` (stereo not given) gave hNpr1 antagonist -17%, HEK293 tox -14%, FLuc inh 28µM* and NIH3T3 tox -19%.
Screening CC(=O)NCc1nnc2n1C(C(=O)NCC1CCCCC1)CC2 (stereo not given) returned HEK293 tox -8%[172 µM] and NIH3T3 tox 2%[138 µM].
Screening COCCc1noc(C2CNC2)n1 returned hNpr1 antagonist -21%, HEK293 tox 8.9µM*, FLuc inh inactive and NIH3T3 tox 18µM*.
For COc1cccc(CN2CCc3c(cc(C(=O)Nc4cc(OC)cc(OC)c4)n3C)C2)c1 the results were hNpr1 antagonist 7%, HEK293 tox inconclusive, FLuc inh inconclusive and NIH3T3 tox inconclusive.
For FC(F)(F)C1CN(c2ccc3cc(Cl)ccc3n2)CCO1 (stereo not given) the results were hNpr1 antagonist 5%, HEK293 tox inconclusive, FLuc inh 25µM* and NIH3T3 tox inconclusive.
Screening CNC(=O)CCn1ncc2cc(OC3CCc4cccc(-c5cccc(F)c5)c43)ccc21 (stereo not given) returned hNpr1 antagonist -25%[70.6 µM], HEK293 tox inconclusive, FLuc inh inactive and NIH3T3 tox inconclusive.
O=C(NCc1ccc2c(c1)OCO2)C1CCCCN1Cc1ccc(-c2ccsc2)cc1 (stereo not given) was read as HEK293 tox 22µM* and NIH3T3 tox 13µM*.
Screening COc1ccc(Nc2ccnc(N3CCC(N[S+](=O)([O-])c4c(C)noc4C)CC3)n2)cc1 returned HEK293 tox 45µM* and NIH3T3 tox 40µM*.
For O=C1COc2ccc(-c3ccccc3)nc2CN1CCOc1ccccc1 the results were hNpr1 antagonist -27%[70.6 µM], HEK293 tox inconclusive, FLuc inh inactive and NIH3T3 tox 45µM*.
`Cc1nnc2ccc(N3CCCC(NC(=O)NC(C)C)C3)nn12` (stereo not given) gave HEK293 tox -16%[172 µM] and NIH3T3 tox -21%[138 µM].
For Cn1cc(C(=O)N2CCC(N3C(=O)C4(CCCCC4)C3c3ccncc3)CC2)cn1 (stereo not given) the results were HEK293 tox inactive and NIH3T3 tox -13%.
`Cc1ccsc1C(=O)NC1CCCN(c2cc(-c3ccc(F)cc3)[nH]n2)C1` (stereo not given) gave hNpr1 antagonist -29%, HEK293 tox inconclusive, FLuc inh inconclusive and NIH3T3 tox inconclusive.
For C[C@]1(CO)[C@H]2Cc3sc(NC(=O)c4ccc(F)cc4)nc3[C@@H](CC(=O)NC3CCCC3)[C@]2(C)CC[C@H]1O the results were hNpr1 antagonist -1%, HEK293 tox inconclusive, FLuc inh inactive and NIH3T3 tox 45µM*.
COCC1CN(Cc2ccc(Br)s2)CC12CCNCC2 (stereo not given) was read as hNpr1 antagonist -3%, HEK293 tox inconclusive, FLuc inh inconclusive and NIH3T3 tox inconclusive.
`O=C(c1ccc2ncccc2c1)N1CCOC(c2ccc(Cl)c(Cl)c2)C1` (stereo not given) gave hNpr1 antagonist inconclusive, HEK293 tox inconclusive, FLuc inh inactive and NIH3T3 tox inconclusive.
CN(C)c1ccc(C(=O)NCC2CCN(c3cc(-c4ccc(F)cc4)[nH]n3)CC2)cc1 was read as hNpr1 antagonist -23%, HEK293 tox inconclusive, FLuc inh inconclusive and NIH3T3 tox inconclusive.
For Cc1ccc(C(=O)N2CCC3(CC2)C(=O)N(C)c2ccccc23)cc1C the results were hNpr1 antagonist -2%, HEK293 tox inconclusive, FLuc inh inactive and NIH3T3 tox 1%.
For O=C(c1cccnc1)N1CC(CNc2ccccc2)C2(C1)CN(c1ccccc1)C2 (stereo not given) the results were hNpr1 antagonist 2%[70.6 µM], HEK293 tox inconclusive, FLuc inh inactive and NIH3T3 tox inconclusive.
For NC(=O)[C@H](CC1CCCCC1)NC(=O)[C@@H]1CN(S(=O)(=O)c2ccccc2)CCN1C(=O)c1cccs1 the results were hNpr1 antagonist -6%, HEK293 tox -4%, FLuc inh inactive and NIH3T3 tox 25µM*.
For CN1c2cc(C(=O)N3CCN(c4ccc(F)cc4)CC3)ccc2C(=O)N2CCCCCC21 (stereo not given) the results were hNpr1 antagonist -13%, HEK293 tox 45µM*, FLuc inh inactive and NIH3T3 tox inconclusive.
For COC(=O)[C@@H]1Cc2c([nH]c3ccccc23)[C@H]2C[C@@H](N3CCOCC3)C[C@@H](c3ccc(C(F)(F)F)cc3)N21 the results were hNpr1 antagonist 4%, HEK293 tox 22µM*, FLuc inh inactive and NIH3T3 tox 25µM*.
For CCc1ccc([S+](=O)([O-])c2nnn3c2nc(N2CCC(F)CC2)c2ccccc23)cc1 the results were HEK293 tox -31% and NIH3T3 tox -31%.
`COc1ccccc1C(=O)N1CCCN(C)c2ccccc21` gave hNpr1 antagonist -11%, HEK293 tox 79µM*, FLuc inh inactive and NIH3T3 tox inconclusive.
For Cc1ccc(C(=O)N2CCC(C(=O)N3CCC(c4nc5ccncc5[nH]4)CC3)CC2)cc1 the results were HEK293 tox -13% and NIH3T3 tox -28%.
Screening Fc1ccccc1CN1CCOC[C@H]1c1ncc(-c2cccc(Cl)c2)[nH]1 returned hNpr1 antagonist -19%[70.6 µM], HEK293 tox 79µM*, FLuc inh inactive and NIH3T3 tox 79µM*.
Screening O=c1cc(-c2cccnc2)oc2c(NCc3ccccc3)nccc12 returned hNpr1 antagonist 5%[70.6 µM], HEK293 tox inconclusive, FLuc inh inconclusive and NIH3T3 tox 22µM*.
Screening CCNC(=O)N[C@H]1C[C@@H](Cc2cc(COc3ccccc3)on2)C1(C)C returned hNpr1 antagonist 4%[70.6 µM], HEK293 tox 89µM*, FLuc inh inactive and NIH3T3 tox inconclusive.
`CNC(=O)c1cc(-c2ccc(OC)c(OC)c2)cc2c1OCCN2Cc1cccnc1` gave hNpr1 antagonist 2%[70.6 µM], HEK293 tox -12%[172 µM], FLuc inh inactive and NIH3T3 tox 22µM*.
`O=C(C[C@H]1NC(=O)c2ccccc2NC1=O)Nc1nc(-c2cccs2)cs1` gave hNpr1 antagonist -11%, HEK293 tox inconclusive, FLuc inh inactive and NIH3T3 tox inconclusive.
O=C(NC1CCCN(c2cc(-c3ccc(F)cc3)[nH]n2)C1)c1ccc2nc[nH]c2c1 (stereo not given) was read as hNpr1 antagonist -23%, HEK293 tox inconclusive, FLuc inh 16µM* and NIH3T3 tox inconclusive.
Screening COc1ccccc1C(=O)N1CCCC(c2nnc3n2CCN(C(=O)C2CC2)C3)C1 (stereo not given) returned HEK293 tox -17% and NIH3T3 tox -26%.
Screening COCc1ccc2c(c1)c(OC(C)(C)C(=O)NC1CCOCC1)nn2CCC(C)C returned hNpr1 antagonist 3%[70.6 µM], HEK293 tox inconclusive, FLuc inh inactive and NIH3T3 tox inconclusive.
`Cc1ncccc1-c1nc2cc(C(=O)NCCCc3ccccc3)ccc2o1` gave HEK293 tox 79µM* and NIH3T3 tox 50µM*.
For COc1ccc(-c2cn3c(n2)CO[C@@H](CNC(C)=O)C3)cc1 the results were hNpr1 antagonist 1%[70.6 µM], HEK293 tox inactive, FLuc inh 45µM* and NIH3T3 tox inactive.

Assay outcomes from PubChem.
